Results from PubChem BioAssay AID463173 (ICCB-Longwood Screening Facility, Harvard Medical School, 2010).
Among all 52,000 compounds or so, about 4,300 (8.3%) were called active. For the sample, actives were picked, then their nearest neighbours and some compounds at random. Unmarked numbers belong to inactive results. Cut-off read from the data, not from the text of the source: active = survival mostly below about 52% (no sharp cut-off); inactive = mostly above about 56%.

test system: DeltatarO mutant; experiment: growth inhibition of S. aureus wild type versus tarO mutant, primary screen, teichoic acid synthesis inhibitors, RN4220, OD600 (AID 463173); settings: OD600, 18 h, stronger effect = lower value, screened at 18.75 µg/mL (by protocol)

| SMILES | survival |
| --- | --- |
| CCOc1ccc(NC(=O)CSC2=Nc3ccccc3C3=NC(CC(=O)NCc4ccco4)C(=O)N23)cc1 (stereo unspecified) | 69% |
| O=C(NCc1cccc(F)c1)c1ccc(CS(=O)c2ccccc2Cl)o1 (stereo unspecified) | 68% |
| COc1ccc(CNC(=O)C2CCN(S(=O)(=O)c3ccc4nc5c(c(C(=O)O)c4c3)CCCC5)CC2)cc1 | 99% |
| Cc1ccc(NC(=O)C2CCCN2S(=O)(=O)c2ccc3nc(-c4ccccc4)[nH]c3c2)cc1F (stereo unspecified) | 71% |
| CCOC(=O)c1cc(-c2ccc(C)cc2)n(CC(=O)Nc2ccc(OC)c(Cl)c2)c1C | 67% |
| CCOc1ccc(-c2cc(C(=O)OC)on2)cc1 | 55% |
| CC(=O)NCCNC(=O)CCCc1nnc2n(CCC(C)C)c(=O)c3sccc3n12 | 90% |
| COc1cc(OC)c(NC(=O)NCCn2nnc3cc(S(=O)(=O)N(C)C)ccc32)cc1Cl | 88% |
| Cc1nn2c(=O)cc(COC(=O)c3ccc(NC(=O)COc4ccc(C)c(C)c4)cc3)nc2s1 | 116% |
| Cc1ccccc1CNC(=O)C(=O)NCC(c1ccco1)S(=O)(=O)c1cccs1 (stereo unspecified) | 70% |
| COc1ccc(N2CCN(CC(O)COc3c(OC)cccc3OC)CC2)cc1 (stereo unspecified) | 71% |
| CCOC(=O)/C(C#N)=C/C1=C(N)CC(C)(C)OC1 | 95% |
| CCCOc1ccc(C2c3c(oc4ccccc4c3=O)C(=O)N2c2nc(C)c(C(=O)OCC)s2)cc1 (stereo unspecified) | 60% |
| O=C(C1CCN(c2ncnc3c2nc2n3CCCCC2)CC1)N1CCN(c2ccc(F)cc2)CC1 | -1% (active) |
| Cc1ccc(C(=O)c2oc3ccccc3c2NC(=O)COc2ccccc2Cl)cc1 | 123% |
| COc1ccccc1-c1noc(-c2ccc(NCc3ccccc3)c([N+](=O)[O-])c2)n1 | 35% (active) |
| Cc1nc2c(-c3ccccc3)c(C)[nH]n2c(=O)c1Cc1ccc(C(C)C)cc1 | 11% (active) |
| Cc1nnc(SCC(=O)Nc2ccc(N(C)C)cc2)[nH]c1=O | 77% |
| CCOC(=O)c1c(NC(=O)C2c3ccccc3Oc3ccccc32)sc2c1CCC(CC)C2 (stereo unspecified) | 52% |
| COc1cccc(C(=O)Nc2nc(-c3nnn(-c4ccccc4C(F)(F)F)c3C)ns2)c1 | 87% |
| Cc1ccc(Cn2c(C(=O)O)c(CNCc3ccc(C)o3)c3ccc(C)cc32)cc1 | 52% |
| O=C(NC1CCCCC1)c1ccc(CSc2nc3cccnc3n2Cc2ccc(F)cc2)cc1 | 25% (active) |

| SMILES | survival |
| --- | --- |
| CCc1ccc(CNC(=O)COc2cc(=O)n(CC)c3ccccc23)cc1 | 55% |
| O=C(Nc1cc(Cl)ccc1O)c1cc(-c2ccc3c(c2)OCO3)on1 | 58% |
| CN(C)S(=O)(=O)c1ccc2c(c1)N(CC(=O)NCc1ccccc1)C(=O)C1CCCCN21 (stereo unspecified) | 67% |
| Cc1ccc[n+](CC(=O)c2cccs2)c1 | 106% |
| CC(C)OCCCNC(=O)c1c2c(nc3ccccc13)C(=O)N(C1CCCCC1)C2 | 25% (active) |
| COc1ccc(C(CC(=O)Nc2cc(Cl)c(OC)cc2OC)N2Cc3ccccc3C2=O)cc1 (stereo unspecified) | 0% (active) |
| O=C(Nc1cc(F)ccc1F)c1ccc(CN2CC(=O)N3CCCCC3C2=O)cc1 (stereo unspecified) | 92% |
| COc1ccc(N2CCN(CC(O)COc3ccc(C(C)(C)C)cc3)CC2)cc1 (stereo unspecified) | 84% |
| Cc1ccc2onc(CNC(=O)NCc3cccc(Cl)c3)c2c1 | 72% |
| CSc1cccc(NC(=O)C2CCN(C(=O)c3cnn(-c4ccccc4)c3-n3cccc3)CC2)c1 | 68% |
| Cc1c(C(=O)Nc2cccc(Cl)c2)oc2ccc(S(=O)(=O)N(C)C3CCCCC3)cc12 | 71% |
| CCOc1ccc(S(=O)(=O)NCC(c2ccc(N(C)C)cc2)N2CCc3ccccc32)cc1 (stereo unspecified) | 49% |
| O=C(CCS(=O)(=O)c1cccc2nonc12)Nc1cccc(F)c1 | 67% |
| O=c1c2sc3ccccc3c2n(Cc2cccc(C(F)(F)F)c2)c(=O)n1-c1ccccc1 | 73% |
| Cc1cccc(S(=O)(=O)c2cn(Cc3ccc(F)cc3)c3cc(N4CCCCC4)c(F)cc3c2=O)c1 | -2% (active) |
| CC(=O)c1ccc(NC(=O)c2ncn(-c3ccccc3)n2)cc1 | 34% (active) |
| Cc1cccc2sc(N(Cc3cccnc3)C(=O)CCOc3ccccc3)nc12 | 82% |
| O=S(=O)(c1ccc(F)cc1)N(Cc1nc(-c2ccccc2)no1)C1CCCCC1 | 45% (active) |
| O=C(c1ccc2c(c1)CCN2S(=O)(=O)c1ccccc1)N1CCN(c2cccc(Cl)c2)CC1 | 45% |
| O=C1C2=C(Nc3ccccc3SC2c2c(F)cccc2Cl)c2ccccc21 (stereo unspecified) | 94% |
| COCCNC(=O)c1ccc2nc(CCc3ccccc3)oc2c1 | 112% |
| CC(=O)c1cccc(NC(=O)c2nc(-c3ccccc3)n(-c3ccccc3)n2)c1 | 56% |

| SMILES | survival |
| --- | --- |
| O=C(c1cn(CC(=O)N2CCOCC2)c2ccccc12)C1CC1 | 90% |
| CCOc1ccc(/C=C(\C#N)c2nc(-c3cc4ccccc4oc3=O)cs2)c(OCC)c1 | 81% |
| CC(=O)N1CCc2cc(CNS(=O)(=O)c3ccc(Br)s3)ccc21 | 73% |
| CCCc1cc(=O)[nH]c(Nc2ccc(C(=O)O)cc2)n1 | 62% |
| Cc1cc2c(cc1S(=O)(=O)NCc1ccccc1)OCC(=O)N2 | 91% |
| COC(=O)c1ccccc1NC(=O)Cn1cc(S(=O)(=O)Cc2ccccc2F)c2ccccc21 | 94% |
| Cc1cccc(-c2nc(CS(=O)CC(=O)NCc3ccc(Cl)cc3)c(C)o2)c1 (stereo unspecified) | 61% |
| CCOC(=O)c1c(NC(=O)c2cc(-c3cccc(Cl)c3)on2)sc(C(C)=O)c1C | 56% |
| CCOc1ccccc1NC(=O)CCCc1nc(-c2ccccc2Cl)no1 | 38% (active) |
| O=C1CC(c2nc(-c3ccccc3)no2)CN1c1ccccc1 (stereo unspecified) | 25% (active) |
| Cc1c(C(=O)N2CCC(C)CC2)c(S(=O)(=O)NCc2ccc(Cl)cc2)c(C)n1C | 128% |
| COc1ccc(C(=O)N2CCC(c3nc4ccccc4s3)CC2)cc1Cl | 62% |
| Cc1nn(CC(=O)Nc2cccc(C(F)(F)F)c2)c(=O)c2nn(-c3ccccc3)c(C)c12 | 75% |
| O=C(NC1CCCC1)c1ccc2c(=O)n(Cc3ccccc3)c(SCc3cccc(F)c3)nc2c1 | 72% |
| Cc1ccc(Cl)cc1N1CCN(C(=O)C2CCN(Cc3nc(-c4ccc(Cl)cc4)oc3C)CC2)CC1 | -9% (active) |
| Cc1ccc(C(=O)Nc2nnc(S(=O)(=O)N3c4ccccc4CC3C)s2)cc1 (stereo unspecified) | 30% (active) |
| CCCCOc1ccc(C(=O)NCCc2csc(-c3ccc(OC)cc3)n2)cc1 | 108% |
| COc1ccc(CNC(=O)c2ccc3c(c2)N(Cc2ccccc2C)C(=O)c2ccccc2S3=O)cc1 (stereo unspecified) | 99% |
| Cc1cccc(-c2nc(SCc3ccc(Br)cc3)n3[nH]c(=O)cc3n2)c1 | 92% |
| CCOC(=O)c1ccccc1NC(=O)c1ccc2c(Cl)c3c(nc2c1)CCC3 | 96% |
| CCOC(=O)c1cc(-c2ccccc2)n(-c2cccc(C(=O)Nc3ccc(OCC)cc3)c2)c1C | 37% (active) |
| O=C(N1CCCC1)N1c2ccccc2Sc2ccccc21 | 111% |
